Laboratory results as given in PubChem BioAssay (NCATS).
Results filed as inconclusive are left out. Calls of active or inactive are those of the source. Calls follow the shape of the dose curve; as a rule, active = well fitted curve in the direction sought with a large enough effect; inconclusive = small, poorly fitted or top-dose-only effect, or another doubt; inactive = no such curve, though single readings can be large; an effect the other way counts as inactive or inconclusive.

Tests used:
HACAT = assay: qHTS assay to identify novel small-molecules to repurpose for Merkel cell carcinoma treatment (AID 1296009); details: MCC and control cell lines, CellTiter-Glo viability, 72 h; at 44.8 µM (top of the series) unless noted; also: nearly all actives have a fitted effect of over 60% in size
Method in brief: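 72 hr, 37 degree celsius; NPC 8-pt / MIPE 11-pt dose response; compound pinned in DMSO; CellTiter-Glo, 10 min RT, luminescence; normalized to no-cell and DMSO controls.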

C33A = assay: Primary qHTS to identify gynecologic anti-cancer compounds using libraries of approved drugs and bioactive compounds (AID 1345084); details: Gynecologic cancer cell panel viability, ATPlite luminescence, 48 h; series mostly up to 57.5 µM; also: % is scaled to controls: 0 for no effect and ±100 for the full control effect; nearly all actives have a fitted effect of over 55% in size
Method in brief: (§1)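 Luminescence from the ATPlite ATP-monitoring reagent indicates viable cell number; lower signal means cytotoxicity. Cells received compound 16 h after seeding and were exposed for 48 h across five concentrations.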

CAOV3 = assay: as above; details: Gynecologic cancer cell panel viability, ATPlite luminescence, 48 h; series mostly up to 57.5 µM
Method in brief: as §1

CASKI = assay: as above; details: Gynecologic cancer cell panel viability, ATPlite luminescence, 48 h; series mostly up to 57.5 µM
Method in brief: as §1

Es-2 = assay: as above; details: Gynecologic cancer cell panel viability, ATPlite luminescence, 48 h; series mostly up to 57.5 µM
Method in brief: as §1

HeLa = assay: as above; details: Gynecologic cancer cell panel viability, ATPlite luminescence, 48 h; series mostly up to 57.5 µM
Method in brief: as §1

Hek293T = assay: as above; details: Gynecologic cancer cell panel viability, ATPlite luminescence, 48 h, control line for the selectivity index; series mostly up to 57.5 µM
Method in brief: as §1

JEG-3 = assay: as above; details: Gynecologic cancer cell panel viability, ATPlite luminescence, 48 h; series mostly up to 57.5 µM
Method in brief: as §1

OV90 = assay: as above; details: Gynecologic cancer cell panel viability, ATPlite luminescence, 48 h; series mostly up to 57.5 µM
Method in brief: as §1

PA-1 = assay: as above; details: Gynecologic cancer cell panel viability, ATPlite luminescence, 48 h; series mostly up to 57.5 µM
Method in brief: as §1

SKOV3 = assay: as above; details: Gynecologic cancer cell panel viability, ATPlite luminescence, 48 h; series mostly up to 57.5 µM
Method in brief: as §1

Tov-21-G = assay: as above; details: Gynecologic cancer cell panel viability, ATPlite luminescence, 48 h; series mostly up to 57.5 µM
Method in brief: as §1

Tov112D = assay: as above; details: Gynecologic cancer cell panel viability, ATPlite luminescence, 48 h; series mostly up to 57.5 µM
Method in brief: as §1

OC[C@H]1O[C@@H](OCCc2ccccc2)[C@H](O)[C@@H](O)[C@@H]1O
inactive: outcome (HACAT) | Potency (C33A) | Potency (CAOV3) | outcome (CASKI) | Potency (Es-2) | Potency (HeLa) | Potency (Hek293T) | Potency (JEG-3) | Potency (OV90) | Potency (PA-1) | Potency (SKOV3) | Potency (Tov-21-G) | Potency (Tov112D)

COc1c(C)c(OCC(O)C(C)(C)O)cc2c1CNC2=O (configuration not stated)
inactive: outcome (HACAT) | Potency (C33A) | Potency (CAOV3) | outcome (CASKI) | Potency (Es-2) | Potency (HeLa) | Potency (Hek293T) | Potency (JEG-3) | Potency (OV90) | Potency (PA-1) | Potency (SKOV3) | Potency (Tov-21-G) | Potency (Tov112D)

COC(=O)C1=COC(OC2OC(CO)C(O)C(O)C2O)C2C(COC(=O)/C=C/c3ccc(O)c(O)c3)C(O)C(O)C12 (configuration not stated)
inactive: outcome (HACAT) inactive [at 17.4 µM] | Potency (C33A) | Potency (CAOV3) | outcome (CASKI) | Potency (Es-2) | Potency (HeLa) | Potency (Hek293T) | Potency (JEG-3) | Potency (OV90) | Potency (PA-1) | Potency (SKOV3) | Potency (Tov-21-G) | Potency (Tov112D)

CC(=O)O[C@@H]1C[C@@H](C)[C@](O)(CCC2=CC(=O)OC2)[C@@]2(C)CCCC(C)(C)C12 (some centres not stated)
inactive: outcome (HACAT) | Potency (C33A) | Potency (CAOV3) | outcome (CASKI) | Potency (Es-2) | Potency (HeLa) | Potency (Hek293T) | Potency (JEG-3) | Potency (OV90) | Potency (PA-1) | Potency (SKOV3) | Potency (Tov-21-G) | Potency (Tov112D)

O=C(OC[C@H]1O[C@H](O[C@]2(CO)O[C@H](CO)[C@@H](O)[C@@H]2O)[C@H](O)[C@@H](O)[C@@H]1O)c1ccc(O)cc1
inactive: outcome (HACAT) inactive [at 17.4 µM] | Potency (C33A) | Potency (CAOV3) | outcome (CASKI) | Potency (Es-2) | Potency (HeLa) | Potency (Hek293T) | Potency (JEG-3) | Potency (OV90) | Potency (PA-1) | Potency (SKOV3) | Potency (Tov-21-G) | Potency (Tov112D)

C=C1CC[C@@H]2[C@@](C)(CO[C@@H]3O[C@H](CO)[C@@H](O)[C@H](O)[C@H]3O)[C@H](O)CC[C@@]2(C)[C@@H]1CC/C(C)=C/CO[C@@H]1O[C@H](CO)[C@@H](O)[C@H](O)[C@H]1O
inactive: outcome (HACAT) inactive [at 17.4 µM] | Potency (C33A) | Potency (CAOV3) | outcome (CASKI) | Potency (Es-2) | Potency (HeLa) | Potency (Hek293T) | Potency (JEG-3) | Potency (OV90) | Potency (PA-1) | Potency (SKOV3) | Potency (Tov-21-G) | Potency (Tov112D)

COc1cc(O)c(C(=O)O)c(CCc2ccccc2)c1
inactive: outcome (HACAT) | Potency (C33A) | Potency (CAOV3) | outcome (CASKI) | Potency (Es-2) | Potency (HeLa) | Potency (Hek293T) | Potency (JEG-3) | Potency (OV90) | Potency (PA-1) | Potency (SKOV3) | Potency (Tov-21-G) | Potency (Tov112D)

COC(=O)C1=COC(OC2OC(CO)C(O)C(O)C2O)C2C(C)C(OC(=O)/C=C/c3ccc(O)cc3)C(O)C12 (configuration not stated)
inactive: outcome (HACAT) inactive [at 17.4 µM] | Potency (C33A) | Potency (CAOV3) | outcome (CASKI) | Potency (Es-2) | Potency (HeLa) | Potency (Hek293T) | Potency (JEG-3) | Potency (OV90) | Potency (PA-1) | Potency (SKOV3) | Potency (Tov-21-G) | Potency (Tov112D)

Cc1c(NC(=O)N2CCOCC2)ccc2c1c1ccccc1n2C(C)C
inactive: outcome (HACAT) | Potency (C33A) | Potency (CAOV3) | outcome (CASKI) | Potency (Es-2) | Potency (HeLa) | Potency (Hek293T) | Potency (JEG-3) | Potency (OV90) | Potency (PA-1) | Potency (SKOV3) | Potency (Tov-21-G) | Potency (Tov112D)

C[C@@H]1O[C@@H](O[C@H]2[C@H](OC(=O)[C@]34CCC(C)(C)C[C@H]3C3=CCC5[C@@]6(C)CC[C@H](O[C@@H]7O[C@H](CO[C@@H]8OC[C@H](O)[C@H](O)[C@H]8O)[C@@H](O)[C@H](O)[C@H]7O)C(C)(C)C6CC[C@@]5(C)[C@]3(C)C[C@H]4O)OC[C@@H](O)[C@@H]2O)[C@H](O)[C@H](O[C@@H]2OC[C@](O)(CO)[C@H]2O)[C@H]1O[C@@H]1OC[C@H](O)[C@H](O[C@@H]2OC[C@@H](O)[C@H](O)[C@H]2O)[C@H]1O (some centres not stated)
inactive: outcome (HACAT) inactive [at 9.27 µM] | activity change, negative = cytotoxicity (C33A) -0.179% [at 6.55 µM] | activity change, negative = cytotoxicity (CAOV3) 23.4% [at 6.55 µM] | activity change, negative = cytotoxicity (CASKI) 9.95% [at 6.55 µM] | activity change, negative = cytotoxicity (Es-2) 8.45% [at 6.55 µM] | activity change, negative = cytotoxicity (HeLa) 22.1% [at 6.55 µM] | activity change, negative = cytotoxicity (Hek293T) 8.51% [at 6.55 µM] | activity change, negative = cytotoxicity (JEG-3) -2.51% [at 6.55 µM] | activity change, negative = cytotoxicity (OV90) -11.9% [at 6.55 µM] | activity change, negative = cytotoxicity (PA-1) -3.2% [at 6.55 µM] | activity change, negative = cytotoxicity (SKOV3) 6.12% [at 6.55 µM] | activity change, negative = cytotoxicity (Tov-21-G) 4.71% [at 6.55 µM] | activity change, negative = cytotoxicity (Tov112D) 0.0459% [at 6.55 µM]

CCCSc1nc(NC2CC2c2ccc(F)c(F)c2)c2nnn(C3CC(OCCO)C(O)C3O)c2n1 (configuration not stated)
inactive: outcome (HACAT) | Potency (C33A) | Potency (CAOV3) | outcome (CASKI) | Potency (Es-2) | Potency (HeLa) | Potency (Hek293T) | Potency (JEG-3) | Potency (OV90) | Potency (PA-1) | Potency (SKOV3) | Potency (Tov-21-G) | Potency (Tov112D)

N[C@@H](CCNCc1ccc(Cl)cc1)C(=O)N1CCCCC1
inactive: outcome (HACAT) | Potency (C33A) | Potency (CAOV3) | outcome (CASKI) | Potency (Es-2) | Potency (HeLa) | Potency (Hek293T) | Potency (JEG-3) | Potency (OV90) | Potency (PA-1) | Potency (SKOV3) | Potency (Tov-21-G) | Potency (Tov112D)

COC(=O)C(Cc1ccccc1)NC(=O)c1ccccc1 (configuration not stated)
inactive: outcome (HACAT) | Potency (C33A) | Potency (CAOV3) | outcome (CASKI) | Potency (Es-2) | Potency (HeLa) | Potency (Hek293T) | Potency (JEG-3) | Potency (OV90) | Potency (PA-1) | Potency (SKOV3) | Potency (Tov-21-G) | Potency (Tov112D)

CC(C)(O)/C=C/C(=O)[C@](C)(O)[C@H]1[C@H](O)C[C@@]2(C)[C@@H]3CC=C4[C@@H](C=C(O[C@@H]5O[C@H](CO)[C@@H](O)[C@H](O)[C@H]5O)C(=O)C4(C)C)[C@]3(C)C(=O)C[C@]12C
inactive: outcome (HACAT) inactive [at 17.4 µM] | Potency (C33A) | Potency (CAOV3) | outcome (CASKI) | Potency (Es-2) | Potency (HeLa) | Potency (Hek293T) | Potency (JEG-3) | Potency (OV90) | Potency (PA-1) | Potency (SKOV3) | Potency (Tov-21-G) | Potency (Tov112D)
